Data taken from PubChem BioAssay AID1159580 (chemical genetic matrix, 2015).
“And” between values parts separate entries of the source, which are not always exact repeats. Equal values may be shown once. About 2,000 (36%) of roughly 5,500 compounds were called active. Roughly 18% stayed inconclusive and do not appear here. Cut-off read from the data, not from the text of the source: active = normalized growth mostly below about 0.91 (no sharp cut-off); inconclusive = no clear call, values can overlap the other calls; inactive = mostly above about 0.92. The list shows a part of the results.

Test: chemical genetic growth profiling, strain panel (AID 1159580);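 note: tested at 20 µM; growth read once vehicle control cultures reached saturation at 30 °C; 1 = growth at the plate median or of vehicle wells; lower values mean less growth of the strain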
Conditions: S. cerevisiae deletion strains, growth OD

Measured: normalized growth

C=C1C(C2(C)C=CC(=O)C(C)(C)C2CC(=O)OC)CC[C@@]2(C)[C@H](c3ccoc3)OC(=O)C3OC132 (stereo not given in full)
active: locus YGL253W, strain hxk2, active compounds read low 0.91
inactive: locus YAL021C, strain ccr4, active compounds read low 1.02 | locus YAL026C, strain drs2, active compounds read low 0.97 | locus YAL030W, strain snc1, active compounds read low 0.996 | locus YBL061C, strain skt5, active compounds read low 0.988 | locus YBR009C, strain hhf1, active compounds read low 1 | locus YBR021W, strain FUR4, active compounds read low 1.03 | locus YBR023C, strain chs3, active compounds read low 1 | locus YBR171W, strain sec66, active compounds read low 0.954 | locus YBR229C, strain ROT2, active compounds read low 0.957 | locus YBR231C, strain swc5, active compounds read low 0.976 | locus YBR279W, strain paf1, active compounds read low 0.999 | locus YCL011C, strain gbp2, active compounds read low 1 | locus YCL016C, strain dcc1, active compounds read low 1.03 | locus YCL029C, strain bik1, active compounds read low 0.977 | locus YCL061C, strain MRC1, active compounds read low 0.997 | locus YCL069W, strain vba3, active compounds read low 0.986 | locus YCR088W, strain abp1, active compounds read low 0.991 | locus YDL005C, strain med2, active compounds read low 0.997 | locus YDL035C, strain GPR1, active compounds read low 0.978 | locus YDL040C, strain nat1, active compounds read low 0.992 | locus YDL074C, strain BRE1, active compounds read low 0.969 | locus YDL101C, strain DUN1, active compounds read low 0.987 | locus YDL185W, strain tfp1, active compounds read low 0.956 | locus YDL192W, strain arf1, active compounds read low 0.985 | locus YDR001C, strain nth1, active compounds read low 0.992 | locus YDR069C, strain doa4, active compounds read low 0.966 | locus YDR101C, strain arx1, active compounds read low 0.97 | locus YDR137W, strain rgp1, active compounds read low 0.976 | locus YDR159W, strain sac3, active compounds read low 0.962 | locus YDR162C, strain NBP2, active compounds read low 0.982 | locus YDR195W, strain ref2 0.976 | locus YDR297W, strain sur2, active compounds read low 0.996 | locus YDR318W, strain mcm21, active compounds read low 0.99 | locus YDR334W, strain swr1, active compounds read low 0.966 | locus YDR335W, strain msn5, active compounds read low 1 | locus YDR388W, active compounds read low 0.977 | locus YDR392W, strain spt3, active compounds read low 0.942 | locus YDR502C, strain sam2, active compounds read low 0.979 | locus YEL003W, strain gim4, active compounds read low 0.983 | locus YEL037C, strain rad23, active compounds read low 0.989 | locus YEL061C, strain CIN8 (second series), active compounds read low 0.982 | locus YEL061C, strain CIN8, active compounds read low 0.995 | locus YER015W, strain faa2, active compounds read low 0.996 | locus YER016W, strain bim1, active compounds read low 0.989 | locus YER110C, active compounds read low 0.981 | locus YER111C, strain swi4, active compounds read low 0.972 | locus YER155C, strain BEM2 (second series), active compounds read low 1.01 | locus YER155C, strain BEM2, active compounds read low 0.995 | locus YER167W, strain BCK2, active compounds read low 0.985 | locus YFR010W, strain ubp6, active compounds read low 0.971 | locus YGL078C, strain dbp3, active compounds read low 0.978 | locus YGL086W, strain mad1, active compounds read low 1.01 | locus YGL167C, strain pmr1, active compounds read low 0.989 | locus YGL173C, strain kem1, active compounds read low 0.968 | locus YGL227W, strain vid30, active compounds read low 0.999 | locus YGL240W, strain doc1, active compounds read low 0.999 | locus YGL248W, strain PDE1, active compounds read low 0.995 | locus YGR135W, strain pre9, active compounds read low 1.02 | locus YGR229C, strain SMI1, active compounds read low 0.998 | locus YGR252W, strain gcn5, active compounds read low 0.984 | locus YHR013C, strain ard1, active compounds read low 0.993 | locus YHR027C, strain rpn1, active compounds read low 0.972 | locus YHR030C, strain SLT2, active compounds read low 0.991 and 0.976 | locus YHR079C, strain IRE1 (second series), active compounds read low 0.975 | locus YHR079C, strain IRE1, active compounds read low 0.978 | locus YHR094C, strain hxt1, active compounds read low 0.976 | locus YHR129C, strain ARP1, active compounds read low 0.992 | locus YHR142W, strain chs7, active compounds read low 1.02 | locus YHR200W, strain rpn10, active compounds read low 0.968 | locus YIL066C, strain RNR3, active compounds read low 0.974 | locus YIL073C, strain SPO22, active compounds read low 0.994 | locus YIL125W, strain kgd1, active compounds read low 0.978 | locus YIR030C, strain dcg1, active compounds read low 0.977 | locus YJL092W, strain hpr5, active compounds read low 0.973 | locus YJL095W, strain BCK1 (second series), active compounds read low 0.979 | locus YJL095W, strain BCK1, active compounds read low 1 and 0.987 | locus YJL115W, strain asf1, active compounds read low 0.98 | locus YJL129C, strain trk1, active compounds read low 0.961 | locus YJL134W, strain LCB3, active compounds read low 0.983 | locus YJL154C, strain vps35, active compounds read low 1.01 | locus YJL164C, strain tpk1, active compounds read low 1.03 | locus YJL166W, strain qcr8, active compounds read low 1 | locus YJL168C, strain set2, active compounds read low 0.994 | locus YJL187C, strain SWE1 (second series), active compounds read low 0.989 | locus YJR066W, strain TOR1, active compounds read low 0.932 | locus YJR075W, strain HOC1, active compounds read low 0.98 | locus YKL009W, strain mrt4, active compounds read low 0.986 | locus YKL068W, active compounds read low 0.989 | locus YKL085W, strain MDH1 (second series), active compounds read low 1 | locus YKL085W, strain MDH1, active compounds read low 1 | locus YKL160W, strain elf1, active compounds read low 1.05 | locus YKR001C, strain vps1, active compounds read low 0.992 | locus YKR026C, strain gcn3, active compounds read low 0.981 | locus YKR091W, strain srl3, active compounds read low 0.996 | locus YLL001W, strain dnm1, active compounds read low 0.967 | locus YLL026W, active compounds read low 0.984 | locus YLL041C, strain sdh2, active compounds read low 0.975 | locus YLR027C, strain aat2, active compounds read low 0.978 | locus YLR039C, strain RIC1, active compounds read low 0.92 | locus YLR058C, strain SHM2, active compounds read low 0.979 | locus YLR102C, strain apc9, active compounds read low 0.983 | locus YLR113W, strain HOG1, active compounds read low 0.991 | locus YLR221C, strain rsa3, active compounds read low 0.978 | locus YLR258W, strain gsy2, active compounds read low 1.02 | locus YLR262C, strain YPT6 (second series), active compounds read low 0.983 | locus YLR262C, strain YPT6, active compounds read low 0.933 | locus YLR268W, strain sec22, active compounds read low 0.959 | locus YLR320W, strain mms22, active compounds read low 1 | locus YLR342W, strain FKS1, active compounds read low 0.993 | locus YLR357W, strain rsc2, active compounds read low 0.978 | locus YLR370C, strain arc18, active compounds read low 0.963 | locus YLR371W, strain rom2, active compounds read low 0.972 | locus YLR384C, strain iki3, active compounds read low 1 | locus YLR418C, strain cdc73, active compounds read low 0.994 | locus YML016C, strain PPZ1, active compounds read low 0.978 | locus YML032C, strain rad52, active compounds read low 0.965 | locus YML120C, strain ndi1, active compounds read low 1.02 | locus YML124C, strain tub3, active compounds read low 0.988 | locus YMR058W, strain fet3, active compounds read low 0.994 | locus YMR078C, strain ctf18, active compounds read low 0.961 | locus YMR125W, strain sto1, active compounds read low 0.992 | locus YMR129W, active compounds read low 0.99 | locus YMR205C, strain PFK2, active compounds read low 1 | locus YMR223W, strain ubp8, active compounds read low 0.993 | locus YMR231W, strain pep5, active compounds read low 0.973 | locus YMR263W, strain SAP30, active compounds read low 0.972 | locus YMR307W, strain GAS1, active compounds read low 1.16 | locus YNL067W, strain RPL9B, active compounds read low 0.992 | locus YNL071W, strain lat1, active compounds read low 0.999 | locus YNL153C, strain GIM3, active compounds read low 0.982 | locus YNL183C, strain NPR1, active compounds read low 0.968 | locus YNL209W, strain ssb2, active compounds read low 1 | locus YNL233W, strain BNI4, active compounds read low 1.02 | locus YNL248C, strain rpa49, active compounds read low 0.938 | locus YNL250W, strain rad50, active compounds read low 0.972 | locus YNL271C, strain bni1, active compounds read low 0.976 | locus YNL298W, strain CLA4, active compounds read low 0.976 | locus YNL307C, strain MCK1, active compounds read low 0.982 | locus YNL322C, strain KRE1 (second series), active compounds read low 0.992 | locus YNR049C, strain mso1, active compounds read low 0.988 | locus YNR052C, strain pop2, active compounds read low 0.984 | locus YOL012C, strain htz1 1.19 | locus YOL147C, strain pex11, active compounds read low 0.979 | locus YOR001W, strain rrp6, active compounds read low 0.936 | locus YOR061W, strain CKA2, active compounds read low 0.956 | locus YOR069W, strain VPS5, active compounds read low 0.994 | locus YOR070C, strain gyp1, active compounds read low 0.993 | locus YOR080W, strain dia2, active compounds read low 0.976 | locus YOR083W, strain WHI5, active compounds read low 1.06 | locus YOR106W, strain vam3, active compounds read low 1.06 | locus YOR136W, strain idh2, active compounds read low 0.976 | locus YOR144C, strain elg1, active compounds read low 0.98 | locus YOR184W, strain ser1, active compounds read low 0.953 | locus YOR231W, strain MKK1, active compounds read low 0.996 | locus YOR265W, strain rbl2, active compounds read low 0.991 | locus YOR270C, strain vph1, active compounds read low 0.87 | locus YOR290C, strain snf2, active compounds read low 1.05 | locus YOR316C, strain cot1, active compounds read low 0.981 | locus YPL051W, strain arl3, active compounds read low 0.959 | locus YPL078C, strain atp4, active compounds read low 1.05 | locus YPL106C, strain sse1, active compounds read low 1.04 | locus YPL240C, strain hsp82, active compounds read low 0.976 | locus YPL241C, strain CIN2, active compounds read low 0.986 | locus YPL256C, strain CLN2, active compounds read low 0.995 | locus YPR119W, strain clb2, active compounds read low 0.98 | locus YPR141C, strain kar3, active compounds read low 0.985 | locus YPR163C, strain tif3, active compounds read low 0.983 | locus YPR167C, strain met16, active compounds read low 0.983 | strain wtn01, active compounds read low 0.956
